Compounds with a hit are over-represented: about 4.1% of the library has one in this group of screens.
NLRP3 yeast inh: blocks the NALP3 inflammasome reconstituted in yeast | Yeast reconstituted NLRP3/ASC/caspase-1, beta-gal luminescence, 24 h | 0.39% of 330,000 active | inhibition, % at 10 µM;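 active = inhibition of 50% or more; inactive = inhibition below 50%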;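 also: plate controls were induced DMSO wells for no effect and uninduced yeast grown without galactose for full effect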
tim23-1 inh: tim23-1 yeast growth inhibition. 1.3% of 330,000 active. AID 463212. inhibition, % at 20 µM. S. cerevisiae tim23-1 growth, BacTiter-Glo luminescence, 24 h;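 active = growth inhibition of the mutant yeast at or above 50%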;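 also: temperature-sensitive mutant grown at 25 °C; plate controls were DMSO-treated mutant yeast for no effect and medium wells lacking yeast for full effect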
TIM10 inh: TIM10 yeast growth inhibition; S. cerevisiae TIM10 strain growth, BacTiter-Glo luminescence, 24 h; inhibition, % at 10 µM; 1.4% of 330,000 active; AID 463195;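 active = inhibition of 40% or more at the single tested concentration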;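 also: wild-type TIM10 isogenic control strain grown at permissive 25 °C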
tim10-1 inh: inhibits growth of tim10-1 mutant yeast | inhibition, % at 20 µM | 2.2% of 330,000 active | S. cerevisiae tim10-1 ts strain growth, BacTiter-Glo, 24 h;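 active = inhibition of at least 40%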;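 also: mutant grown at 25 °C; 0% = DMSO wells with yeast and 100% = wells holding no yeast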
NALP1 inh: blocks the NALP1 inflammasome reconstituted in yeast. S. cerevisiae NALP1/ASC/caspase-1 growth, X-gal OD620, 72 h. inhibition, % at 10 µM. 0.61% of 280,000 active; in the data active = inhibition mostly above about 24%, no sharp cut-off; inactive = mostly below about 32%
tim10-1 confirm: confirmation of tim10-1 mutant yeast growth inhibitors | shares compounds with tim10-1 inh | S. cerevisiae tim10-1 ts strain growth, BacTiter-Glo, 24 h | inhibition, % at 20 µM | 56% of 7,400 active;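 active = inhibition of yeast growth at or above a set limit in either of two repeat tests at 20 µM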;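 also: tim10-1 mutant grown at permissive 25 °C to find synthetic lethal compounds; 0% = DMSO yeast wells and 100% = medium wells without yeast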
* hit, by the source's call; x = no result given.

SMILES	NLRP3 yeast inh	tim23-1 inh	TIM10 inh	tim10-1 inh	NALP1 inh	tim10-1 confirm
Cc1cccc(C)c1OCC(=O)OCC(=O)Nc1ccc(Cl)cn1	18	30	2	11	x	x
COc1cc(C(=O)O/N=C(\N)c2cccc([N+](=O)[O-])c2)cc(OC)c1OC	6	10	11	4	x	x
NC(=O)c1c(NC(=O)CSc2nc3c(c(C(F)(F)F)n2)CCc2ccccc2-3)sc2c1CCCC2	-9	21	-1	-1	x	x
CCN(C(=O)C1CCCN(c2ncnc3c2nc2n3CCCCC2)C1)c1cccc(Cl)c1 (stereo unspecified)	7	26	10	38	15	x
O=C(NC1=NCCS1)C12CC3CC(C1)CC(C(=O)NC1=NCCS1)(C3)C2	11	4	-5	-11	-8	x
CCn1cnnc1SCC(=O)Nc1ccccc1C(=O)NC1CC1	6	9	-4	1	x	x
Cn1nc(-c2ccc(Cl)cc2)c2cc(C(=O)N3CCN(C(=O)c4ccco4)CC3)sc21	8	33	24	41*	2	5
CC1CN(C(=O)COC(=O)/C=C/c2cccc([N+](=O)[O-])c2)CC(C)O1 (stereo unspecified)	-1	25	9	14	x	x
COc1cc(OC)cc(C(=O)NC(=S)NNC(=O)Cc2cccs2)c1	23	-39	15	40*	-2	11
Clc1ccccc1OCc1nnc(-c2ccccc2Br)o1	7	48	36	49*	20	34*
Cc1ccc(NC(=O)c2ccc([N+](=O)[O-])o2)c(C)c1	18	49	40	40*	6	53*
CC(C)CNS(=O)(=O)c1cc2c3c(c1)CCC(=O)N3CCC2	2	15	-5	0	31	x
Cc1ccc(C(C)NC(=S)NC2CCCCC2)c(C)c1 (stereo unspecified)	22	17	18	41*	12	8
N#Cc1c(NC(=O)C2CC(Cl)=CCC2C(=O)O)sc2c1CCCC2 (stereo unspecified)	-12	12	13	5	-1	x
CCc1ccc(OCC2c3cc(OC)c(OC)cc3CCN2C(=S)NC)cc1 (stereo unspecified)	4	25	14	48*	2	-15
COc1ccc(/C=C/C(=O)c2oc3ccc(F)cc3c2C)cc1	-1	29	27	41*	13	31*
CCCC(=O)NC(C)c1nc2ccccc2[nH]1 (stereo unspecified)	-6	4	-1	3	16	x
O=C(COC(=O)c1ccc(Cl)nc1)NCCC1=CCCCC1	-10	12	2	18	17	x
CCOc1cccc(/C=N/NC(=S)Nc2ccccc2[N+](=O)[O-])c1O	23	8	-3	46*	9	24
CCN1CCN(c2nc(Nc3ccc(NC(C)=O)cc3)nc(Nc3ccc(NC(C)=O)cc3)n2)CC1	6	1	-7	15	x	x
Cc1c(N2C(=O)/C(=C/c3ccccc3)SC2=S)c(=O)n(-c2ccccc2)n1C	13	10	7	28	9	x
Cc1ccc(S(=O)(=O)N2CCN(c3cc4c(cc3[N+](=O)[O-])n(C)c(=O)n4C)CC2)cc1	17	37	26	43*	x	21
CN(C(=S)Nc1ccc(Oc2ccccc2)cc1)C1CCCCC1	30	21	27	40*	x	19
O=c1c2[nH]c3ccc(F)cc3c2nc2n1CCCS2	29	32	18	41*	12	23
COc1ccc(CCn2c(-c3ccco3)nc3nc4ccccc4nc32)cc1	9	18	28	41*	0	12
SMILES	NLRP3 yeast inh	tim23-1 inh	TIM10 inh	tim10-1 inh	NALP1 inh	tim10-1 confirm
Cn1nc(-c2ccc(Cl)cc2)c2cc(C(=O)NCCN3CCOCC3)sc21	6	42	27	46*	-15	27
COc1ccc(C2=NN(C(=O)CCC(=O)O)C(c3ccc(OC)cc3)C2)cc1 (stereo unspecified)	4	-9	-8	-9	13	x
CCOC(=O)c1ccc(NC(=S)N2CCSC2c2ccc(Br)cc2)cc1 (stereo unspecified)	20	37	25	40*	13	30
COc1cc(C(=O)/C=C/c2cccnc2)ccc1O	23	15	7	26	19	x
C/C(=N\NC(=O)CNC(=O)c1cccs1)c1ccc(Cl)c(Cl)c1	19	41	2	51*	20	-5
CCc1cc(-c2n[nH]c(=S)n2CC)cs1	17	34	7	14	18	x
O=C(c1cc2nc(-c3ccco3)cc(C(F)(F)F)n2n1)N1CCN(Cc2ccccc2)CC1	-7	22	17	22	14	x
CN1CCC(=NNC(=O)CN(c2cccc([N+](=O)[O-])c2)S(=O)(=O)c2ccccc2)CC1	5	14	5	9	16	x
C=CCc1cccc(/C=N/NC(=O)c2ccc3nc[nH]c3c2)c1O	16	1	7	44*	6	-2
COc1cccc(/C=C/C(=O)c2ccc(NC3=NCCCS3)cc2)c1	0	39	38	43*	-11	37*
CC1(C)Cc2ccccc2/C(=C/C(=O)N2CCCCCC2)N1	-8	32	37	42*	-1	40*
COC(=O)c1cn(C(=O)c2ccc(OC)cc2)c2ccccc12	25	42	12	42*	20	18
Cc1csc(=N)n1-c1ccc(Cl)cc1	13	40	19	48*	13	23
O=C(CCNC(=O)c1ccc(Br)cc1)NCc1cccnc1	10	0	-5	-1	x	x
O=C(c1ccccc1Br)N1CCN(c2ccccc2)CC1	3	27	1	86*	0	15
NC(=S)NC1CC2C=CC1C2 (stereo unspecified)	8	13	13	6	19	x
O=C(NCCN1C(=O)S/C(=C\c2ccc(OC(F)F)cc2)C1=O)C1=COCCO1	11	43	28	44*	x	29
CC(=O)C1=C(O)C(=O)N(Cc2ccccc2)C1c1ccc(Br)cc1 (stereo unspecified)	-5	1	-10	-13	10	x
COC(=O)C1=C(C)N(Cc2ccccc2)C(=NCc2ccccc2)N[C@H]1c1cccc(F)c1	19	12	9	19	30	x
COc1ccccc1Cn1c(-c2ccco2)nc2nc3ccccc3nc21	12	11	28	31	x	x
COc1cc(-c2nnc(COc3ccc4cc(Br)ccc4c3)o2)cc(OC)c1OC	3	19	13	24	34	x
COc1ccc(-n2c(C)c(C)c3c(NCCCO)ncnc32)cc1	2	21	2	17	25	x

Assay outcomes (PubChem)
